Consider 94 compounds from PubChem BioAssay AID1422 (Emory University Molecular Libraries Screening Center, 2008).

Values joined by “and” are separate entries in the source; they are usually repeats but may differ in a detail not shown here. Identical values can stand only once. The whole screen tested about 260,000 compounds, of which about 1,300 (0.5%) were called active.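 Rule for the calls: active = percent inhibition above 40 after rounding to a whole number; inactive = the rest.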 This excerpt belongs to a sample that is enriched for actives. Some compounds were tested as several samples or in several runs, with calls that do not always agree.

This assay deals with Prostaglandin E2 receptor EP2 subtype (Homo sapiens) (UniProt P43116). Description: human EP2 receptor antagonists, primary screen, TR-FRET cAMP, C6 glioma cells (AID 1422).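 Note: rat C6 glioma host cells with rolipram phosphodiesterase inhibitor present; the protocol text gives 20 µM as final concentration.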 The conditions noted are these: C6 glioma cells expressing human EP2, cAMP TR-FRET; at 25 µM; stronger effect = higher value; cells stimulated with saturating PGE2. In general terms: Time-resolved FRET reads energy transfer from a long-lived donor to a nearby acceptor.
Chain of Prostaglandin E2 receptor EP2 subtype (Homo sapiens) (P43116 whole entry, looked up): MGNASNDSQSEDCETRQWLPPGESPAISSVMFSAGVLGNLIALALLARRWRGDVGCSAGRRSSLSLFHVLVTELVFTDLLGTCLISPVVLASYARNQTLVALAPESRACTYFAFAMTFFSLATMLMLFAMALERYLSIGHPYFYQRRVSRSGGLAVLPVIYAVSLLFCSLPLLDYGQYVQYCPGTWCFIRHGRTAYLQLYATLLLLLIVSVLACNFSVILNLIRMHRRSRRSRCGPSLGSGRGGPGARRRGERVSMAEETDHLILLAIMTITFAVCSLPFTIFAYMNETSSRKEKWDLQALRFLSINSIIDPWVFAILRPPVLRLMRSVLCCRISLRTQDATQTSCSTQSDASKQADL
Consider `COc1ccc(C2=NNC(c3cccnc3)=Nc3ccc(Br)cc32)cc1OC`, for which the inhibition (commonly the relative decrease from the control value, in per cent) is 6.87% (inactive). For the compound `CC(Nc1nc(N2CCCC2)nc2ccccc12)c1ccccc1` (centres undefined), the inhibition was 48.2% (active). Regarding `COc1ccc(N(CC(=O)N2CCN(c3ccc(F)cc3)CC2)S(C)(=O)=O)cc1`, the inhibition is 6.08% (inactive).

With `O=C(NC1CCN(Cc2ccccc2)CC1)c1c(F)cccc1F`, the inhibition was 2.64% (inactive). Turning to `Cc1ccc(NC=C2C(=O)OC(C)(C)OC2=O)cc1Cl`, the inhibition was 10% (inactive). To `COc1nc(C)c(CC(=O)NC2(c3cccc(F)c3)CCCC2)c(OC)n1` belongs 13.3% (inactive); to `C=CS(=O)c1sc(Cl)c(N2CCOCC2)c1[N+](=O)[O-]` (centres undefined), 116% (active). In the case of `Cc1cc(C)c2[nH]c(C)c(CN(C)Cc3ccccc3)c(=O)c2c1`, the inhibition is 12% (inactive).

As for `COc1ccccc1NC(=O)C1=C(C)NC2=C(C(=O)CCC2)C1c1ccc(C)o1` (centres undefined), the inhibition was 2.07% (inactive). For `COc1ccc2c(c1)NC1(CCN(C(=O)c3ccc(Cl)nc3)CC1)c1cccn1-2`, the inhibition is 13% (inactive).

Take `O=C(c1ccncc1)c1ccc([N+](=O)[O-])cc1`: the inhibition is 8.78% (inactive). Take `NC(N)=N/N=C/c1ccc(OCc2ccc(Cl)cc2Cl)cc1`: the inhibition was 97.3% (active).

Consider `Cc1ccc(CN(Cc2cc3c(C)cc(C)cc3[nH]c2=O)C(=O)NC2CCCCC2)cc1`, for which the inhibition is 8.55% (inactive). Turning to `C=CCOc1cccc(C2C(C(=O)c3ccc(C)o3)=C(O)C(=O)N2c2nnc(C)s2)c1` (centres undefined), the inhibition was 45.8% (active).

For the compound `CC(C)(C)C1=NN(CC(=O)NCCc2ccco2)C(=O)c2cc3ccccc3n2C1`, the inhibition is 11.5% (inactive).

Turning to `Cc1cccc2cc(CN(Cc3cccs3)C(=O)Nc3ccc(Cl)cc3)c(=O)[nH]c12`, the inhibition is 6.58% (inactive).

Turning to `CCCc1[nH]nc2c1C(c1ccc(Br)s1)C(C#N)=C(N)O2` (centres undefined), the inhibition was 51.9% (active). Regarding `C=C(C)Cn1c(N2CCC(C)CC2)nc2c1c(=O)[nH]c(=O)n2C`, the inhibition was 10.2% (inactive). Consider `COc1ccc2cc(CN(C(=O)Nc3ccc(F)cc3)C3CCCC3)c(=O)[nH]c2c1`, for which the inhibition is 8.38% (inactive). To `CCOc1cc(-c2c(C#N)c(N)nc(-c3ccccc3)c2CC)ccc1O` belongs 42.1% (active); to `COc1ccc2c(c1)NC1(CCN(C(=O)c3cnsc3)CC1)c1cccn1-2`, 9.97% (inactive); to `O=C(CN1N=C(c2ccccc2)Cn2c(cc3sccc32)C1=O)NCC1CCCO1` (centres undefined), 4.16% (inactive). To `CC(NC(=O)C1CCN(c2nc3ccccc3n2C)CC1)c1ccccc1` (centres undefined) belongs 7.13% (inactive); to `Cc1nn(CC(=O)Nc2cccc3ncccc23)c(=O)c2ccccc12`, 6.79% (inactive).

Consider `Cc1ccccc1NC(=S)Nc1cccc([N+](=O)[O-])c1`, for which the inhibition was 10.2% (inactive).

For the compound `COc1ccc2[nH]c(=O)c(CN(CCCN(C)C)C(=S)Nc3ccccc3)cc2c1`, the inhibition was 9.95% (inactive). Consider `Cc1ccc(N2CCCC2=O)cc1S(=O)(=O)NC1CCCNC1=O` (centres undefined), for which the inhibition is 5.07% (inactive). As for `Cc1nn(C)cc1S(=O)(=O)N(Cc1ccncc1)C1CC1`, the inhibition is 7.77% (inactive). `Cc1cccc(C(=O)O)c1C[C@@H]1NCC[C@@H]2c3ccccc3N[C@@H]12`: the inhibition is 46% (active). As for `COc1cc(C=C2C(=O)OC3(CCCC3)OC2=O)ccc1OCc1ccccc1F`, the figure is 13.4% (inactive); as for `Cc1ccc(N(CC(=O)N2CCC(C(N)=O)CC2)S(C)(=O)=O)cc1C`, 15.2% (inactive); as for `O=C(NC1CCCC1)C(c1ccccc1F)N(Cc1ccco1)C(=O)Cc1c[nH]c2ccccc12` (centres undefined), 11.9% (inactive).

As to `COc1ccc(C(c2nnnn2CC2CCCO2)N2CCN(C3CCCCC3)CC2)cc1` (centres undefined), the inhibition was 1.12% (inactive). Turning to `CC(=O)Nc1cccc([N+](=O)[O-])c1`, the inhibition was 3.91% (inactive).

For `O=[N+]([O-])c1cc(Br)c(O)c(/C=N/Nc2nc3ccccc3s2)c1`, the inhibition is 77% (active).

As for `COc1ccc2nc(Nc3nc(-c4cc5ccccc5oc4=O)cs3)sc2c1`, the inhibition is 6.47% (inactive). With `COc1ccc(C2(NC(=O)c3ccc(N4CCCCS4(=O)=O)cc3)CCCC2)cc1`, the inhibition was 6.96% (inactive).

`Cc1cc(Cl)ccc1OCC(=O)Oc1c(Cl)c(Cl)c(Cl)c(Cl)c1Cl`: the inhibition is 50.2% (active). As for `COc1ccc(CNC(=O)C2C3CCC4(CN(CCc5ccccc5)C(=O)C24)O3)cc1` (centres undefined), the figure is 8.25% (inactive); as for `Cc1ccc2c(c1)C1CN(C)CCC1N2C(=O)c1ccccc1NS(=O)(=O)c1ccc(F)cc1C` (centres undefined), 8.83% (inactive). To `C[N+]1(CCN=C=NC2CCCCC2)CCOCC1` belongs 42.8% (active); to `CCOc1ccc2nc(SCC(=O)Nc3ccc(OC)cc3)sc2c1`, 6.3% (inactive); to `CCOc1ccccc1NC(=O)CSc1nnnn1-c1ccc(F)cc1`, 10.9% (inactive).

On to `CCn1c(=O)n(CC)c2cc(CN(Cc3ccc(C)s3)CC(C)O)ccc21` (centres undefined), for which the inhibition was 1.95% (inactive). As for `COc1ccccc1OCCNCC(O)COc1cccc2[nH]c3ccccc3c12` (centres undefined), the figure is 15.7% (inactive) and 44.9% (active); as for `CCOc1cc(-c2cc(-c3ccc(OC)cc3)nc(N)c2C#N)ccc1O`, 13.6% (inactive) and 5.97% (inactive); as for `Cc1cccc2cc(CN(Cc3ccco3)S(=O)(=O)c3cccc4nsnc34)c(=O)[nH]c12`, 24.1% (inactive). On to `CCOC(=O)c1cnc2[nH]c3ccccc3n2c1=O`, for which the inhibition was 4.64% (inactive). Turning to `c1ccc2sc(NN=C3CCCC3)nc2c1`, the inhibition is 1.63% (inactive). Take `Cc1cc2nc(-c3ccc(SCC(=O)N4CCCCC4C)nc3)[nH]c2cc1C` (centres undefined): the inhibition is 12.4% (inactive). For the compound `COc1ccccc1/C=N\Nc1cc(C)nc(-n2nc(C)cc2C)n1`, the inhibition was 3.92% (inactive). Turning to `O=C(O)Cc1sc(-c2ccccc2)nc1-c1cccs1`, the inhibition was 43% (active). As for `CC1(C)CC2CC(C)(CN2C(=O)c2ccc(Cl)cc2)C1` (centres undefined), the inhibition was 13.4% (inactive). With `COc1ccccc1N=C1Sc2nc3cc4c(cc3cc2CN1CC1CCCO1)OCO4` (centres undefined), the inhibition is 9.09% (inactive).

With `COc1ccc(C2(NC(=O)c3noc(C)c3Cn3cccn3)CCCCC2)cc1`, the inhibition is 7.45% (inactive). With `COc1ccc(C2(C(=O)NCCn3nc(-c4cccs4)ccc3=O)CC2)cc1`, the inhibition was 4.83% (inactive).

As to `COCC(=O)Nc1cc(C)on1`, the inhibition was 7.17% (inactive).

Take `CCc1cc2cc3c(cc2nc1SCC(=O)Nc1ccccc1Br)OCCO3`: the inhibition is 8.66% (inactive). As for `O=C(CSc1nnc(-c2ccccc2)o1)N1CCOCC1`, the figure is 8.71% (inactive). To `CC1=NN(Cc2ccccc2)C(=O)/C1=C/c1ccc(N(C)C)cc1` belongs 18.2% (inactive); to `O=C(O)C1CCN(C(=O)OCc2ccccc2)CC1`, 7.11% (inactive); to `CC(=O)Nc1ccc(-c2csc(NC(=O)Nc3ccccc3)n2)cc1`, 55% (active). For `COc1ccc2[nH]c(=O)c(CN(Cc3ccco3)S(=O)(=O)c3c(C)ccc4nsnc34)cc2c1`, the inhibition was 46.1% (active).

`CCc1ccc2nc3sc(C(=O)Nc4nnc(CC)s4)c(N)c3cc2c1`: the inhibition is 90.2% (active) and 26.4% (inactive). `COc1ccccc1CSc1nc2ccccc2[nH]1`: the inhibition was -5.57% (inactive). For `CCCN1C(=O)/C(=C/N(C(C)=O)c2ccccc2)SC1=S`, the inhibition is 12.5% (inactive).

As for `COc1ccccc1NC(=O)CSc1ncnc2sc3c(c12)CCC(C)C3` (centres undefined), the inhibition was 15.3% (inactive). Regarding `COc1ccccc1NC(=S)N(Cc1cc2cccc(C)c2[nH]c1=O)CC1CCCO1` (centres undefined), the inhibition was 15.9% (inactive). In the case of `CCc1cccc2cc3c(N)c(C(=O)Nc4cc(OC)ccc4OC)sc3nc12`, the inhibition was 5.34% (inactive). As to `O=c1[nH]c2cc3c(cc2cc1C(c1nnnn1C1CCCCC1)N1CCCCC1)OCCO3` (centres undefined), the inhibition was 6.82% (inactive). Take `Cc1cccc2c(=O)c(C(=O)NN)c[nH]c12`: the inhibition is 5.35% (inactive). With `Cc1ccc(C)c(N2C(=O)c3cccc4c(N(C)C)ccc(c34)C2=O)c1`, the inhibition was 8.88% (inactive). For the compound `COc1cccc(/C=N/Nc2cc(C)nc(-c3ccccc3O)n2)c1O`, the inhibition is 39.9% (active). `Cc1nc2c(c(=O)[nH]1)CCN(C(=O)Cn1c3ccccc3c3ccccc31)C2`: the inhibition was 7.09% (inactive).

As for `c1ccc2c(c1)OCC(CNc1ncnc3nc[nH]c13)O2` (centres undefined), the inhibition was 10.3% (inactive).

In the case of `CCOC(=O)CNC(=O)CSc1nnnn1-c1cc(C)ccc1C`, the inhibition is -1.57% (inactive). To `C/C(=N/Nc1nc(-c2ccccc2)c(CC(=O)O)s1)c1ccccc1` belongs 11.6% (inactive). Consider `O=C(O)COc1nc(N2CCCCC2)nc(N2CCCCC2)n1`, for which the inhibition was 11.5% (inactive).

`CCOC(=O)c1cc(-c2ccc(Cl)s2)nc2c1c(C)nn2C`: the inhibition is 41.6% (active).

Turning to `COc1cc(C)c(CNC(=O)c2cccc(-n3cnnc3)c2)cc1C(C)C`, the inhibition was 4.98% (inactive).

Consider `C[C@H]1O[C@@H](CC(=O)O)Cc2c1c(O)c1c(O)cc(-c3cc(=O)c4c(=O)c5c(c(=O)c=4c3=O)C[C@H](CC(=O)O)O[C@@H]5C)c(O)c1c2O`, for which the inhibition is 41.5% (active).

Consider `O=C1c2cccc3cc(Br)cc(c23)C(=O)N1Nc1ccccc1`, for which the inhibition is 7.35% (inactive). In the case of `Clc1ccc(Nc2ncnc3c2nnn3Cc2ccccc2)cc1`, the inhibition was 7.31% (inactive). As for `CCCc1nc2ccccc2n1CC(O)COc1ccc(F)cc1` (centres undefined), the figure is 10.9% (inactive).

Regarding `CN1CCN(C(c2ccc(Cl)cc2)c2nnnn2Cc2ccco2)CC1` (centres undefined), the inhibition was 13.3% (inactive).

On to `CCN1/C(=C/c2ccc3ccc(C)cc3[n+]2CC)Sc2ccccc21`, for which the inhibition is 49.2% (active). With `COc1ccc2[nH]c(=O)c(CN(Cc3ccc4c(c3)OCO4)S(=O)(=O)c3ccc(F)cc3)cc2c1`, the inhibition was 12% (inactive). `CN(C)S(=O)(=O)c1ccc(S(=O)(=O)N2CCN(c3ccccc3F)CC2)cc1`: the inhibition was 15.4% (inactive). On to `Cc1nnc2sc(-c3ccc(NC(=O)c4ccc(Br)o4)cc3)nn12`, for which the inhibition was 15% (inactive). On to `CCN1CCN(C(=O)c2sc3ccccc3c2Cl)CC1`, for which the inhibition was 9.4% (inactive). As for `COC(=O)c1ccccc1NC(=O)CSc1nnc2c(C)cc3cc4c(cc3n12)OCCO4`, the inhibition was 7.88% (inactive). For `COc1ccccc1CNS(=O)(=O)c1ccc(S(=O)(=O)N2CCC(C)CC2)cc1`, the inhibition is 4.43% (inactive). On to `CCn1cc(C(=O)N2CCC(n3c(C)nc4sc(C)c(C)c4c3=O)CC2)cn1`, for which the inhibition was -0.97% (inactive). On to `O=c1cc(CSc2nnc(Cn3nnc4ccccc43)o2)c2ccccc2[nH]1`, for which the inhibition is 7.33% (inactive).
